Among the data in PubChem BioAssay (NCI) are growth values, retold here.

Structures are written as SMILES. This is part of a sample that, as a whole, favours compounds with a hit. Of some 83,000 tested, about 20% had one in any assay.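 Each cell line was grown in a 96-well plate and treated with one concentration of compound for 48 hours. Values below 10 were considered active.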 Unmarked numbers belong to inactive results. The source made the active and inactive calls.

Test systems include NCI-H23 lung; NCI-H226 lung; NCI-H322M lung; HOP-62 NSCLC; NCI-H460 lung; HOP-92 NSCLC; NCI-H522 lung; A549/ATCC NSCLC; 786-0 renal; COLO 205 colon; DU-145 prostate; K-562 leukemia; MALME-3M melanoma; MDA-MB-231 breast; SF-268 CNS; SF-295 CNS; SF-539 CNS; UACC-257 melanoma; M14 melanoma.
Assay in all cases: NCI-60 one-dose screen, 48 h (100 = growth as untreated, 0 = no growth, -100 = all killed)
Common to all, as to settings: 10 µM unless noted

With `CCCCc1ccc(Nc2nnc(SCC(=O)NC(=O)NCC)s2)cc1`, the growth was 97.3% in the assay with NCI-H23 lung; 95.7% in the assay with NCI-H226 lung; 81.5% with NCI-H322M lung; 96% with HOP-62 NSCLC; 102% in the assay with NCI-H460 lung; 61.4% with HOP-92 NSCLC. Also, the growth with NCI-H522 lung is 87.7%; in the assay on A549/ATCC NSCLC, 109%; with 786-0 renal it was 95.9%; with COLO 205 colon, 202%; in the assay on DU-145 prostate, 104%; with K-562 leukemia, 91.6%. Besides, the growth was 97.2% in the assay with MALME-3M melanoma; 88.1% in the assay with MDA-MB-231 breast; 92.4% with SF-268 CNS; 110% with SF-295 CNS; 96.4% in the assay with SF-539 CNS; 113% in the assay with UACC-257 melanoma. Also, the growth in the assay on M14 melanoma was 107%.

With `COc1ccc(CNC(=O)COc2ccc(/C=N/Nc3nc4ccccc4s3)cc2)cc1`, the growth with NCI-H23 lung was 33.9%; in the assay on NCI-H226 lung, 18%; with NCI-H322M lung, 30.2%; with HOP-62 NSCLC it was 39.3%; in the assay on NCI-H460 lung it was -12.6% (active); in the assay on HOP-92 NSCLC, -24.8% (active). Besides, the growth with NCI-H522 lung was 31.1%; in the assay with A549/ATCC NSCLC, 26.5%; in the assay on 786-0 renal, -6.47% (active); in the assay on COLO 205 colon it was 64%; in the assay with DU-145 prostate, -49.1% (active); with K-562 leukemia, 34.8%. The growth is 24.1% in the assay on MALME-3M melanoma; 10.2% with MDA-MB-231 breast; 19.9% in the assay on SF-268 CNS; 47.4% in the assay on SF-295 CNS; 21.1% in the assay with SF-539 CNS; 53.8% in the assay with UACC-257 melanoma. The growth in the assay with M14 melanoma is 54%.

For the compound `Cc1ccc(C2CC(c3cccc(Nc4ccncc4)c3)=NN2c2cc(Cl)cc(Cl)c2)cc1` (centres undefined), the growth with NCI-H23 lung was 61.1%; in the assay with NCI-H226 lung, 86.3%; in the assay with NCI-H322M lung it was 73.7%; in the assay on HOP-62 NSCLC, 40.5%; in the assay with NCI-H460 lung it was -73.4% (active); in the assay on HOP-92 NSCLC, 57.7%. The growth in the assay on NCI-H522 lung is 21%; with A549/ATCC NSCLC it was 4.87% (active); in the assay on 786-0 renal, 51%; in the assay with COLO 205 colon, -43.1% (active); in the assay on DU-145 prostate, 30.8%; with K-562 leukemia it was 1.45% (active). In addition, the growth in the assay with MALME-3M melanoma was 1.81% (active); in the assay on MDA-MB-231 breast, 40.9%; with SF-268 CNS, 82.8%; in the assay on SF-295 CNS it was -6.71% (active); in the assay with SF-539 CNS it was 78.1%; with UACC-257 melanoma it was 76.2%. In the assay with M14 melanoma, the growth was 2.02% (active).

On to `Cc1ccc(C2CC(c3cccc(Nc4ccncc4)c3)=NN2c2ccc(Cl)cc2)cc1` (centres undefined), for which the growth in the assay on NCI-H23 lung was -83.2% (active); in the assay on NCI-H226 lung, -38.8% (active); with NCI-H322M lung it was -99.7% (active); with HOP-62 NSCLC, -65.9% (active); in the assay with NCI-H460 lung it was -76.1% (active); in the assay on HOP-92 NSCLC, -90.3% (active). The growth in the assay on NCI-H522 lung is -71.2% (active); in the assay on A549/ATCC NSCLC, -34.5% (active); in the assay on 786-0 renal, -88.4% (active); in the assay with COLO 205 colon, -66.3% (active); in the assay on DU-145 prostate it was -93.3% (active); in the assay on K-562 leukemia, -18.8% (active). Moreover, the growth was -86% (active) in the assay on MALME-3M melanoma; -86% (active) with MDA-MB-231 breast; -72% (active) in the assay on SF-268 CNS; -85.6% (active) in the assay on SF-295 CNS; -96.2% (active) in the assay with SF-539 CNS; -35.1% (active) with UACC-257 melanoma. Besides, the growth in the assay on M14 melanoma is -57.3% (active).

For the compound `COc1nccnn1`, the growth with NCI-H23 lung is 107%; in the assay with NCI-H226 lung it was 96.2%; in the assay with NCI-H322M lung, 91%; in the assay with HOP-62 NSCLC, 114%; with NCI-H460 lung, 122%; in the assay with HOP-92 NSCLC it was 69.5%. Besides, the growth with NCI-H522 lung was 109%; with A549/ATCC NSCLC, 102%; in the assay on 786-0 renal it was 104%; in the assay with COLO 205 colon it was 112%; in the assay on DU-145 prostate, 96.2%; in the assay on K-562 leukemia, 80.7%. Also, the growth was 120% in the assay with MALME-3M melanoma; 110% in the assay on MDA-MB-231 breast; 114% in the assay with SF-268 CNS; 136% in the assay on SF-295 CNS; 104% in the assay with SF-539 CNS; 109% with UACC-257 melanoma. The growth with M14 melanoma is 108%.

As to `Clc1ccc(N2N=C(c3cccc(Nc4ccncc4)c3)CC2c2ccc(Br)cc2)cc1` (centres undefined), the growth in the assay on NCI-H23 lung was 57.1%; in the assay on NCI-H226 lung it was 92.2%; in the assay with NCI-H322M lung it was 66.2%; in the assay with HOP-62 NSCLC, -39.3% (active); in the assay with NCI-H460 lung it was -82.6% (active); with HOP-92 NSCLC, 60.3%. In addition, the growth was -13.2% (active) with NCI-H522 lung; 16.7% in the assay with A549/ATCC NSCLC; 105% in the assay with 786-0 renal; -48.7% (active) in the assay on COLO 205 colon; 24.8% with DU-145 prostate; 1.38% (active) in the assay with K-562 leukemia. Further, the growth with MALME-3M melanoma was -40.5% (active); in the assay on MDA-MB-231 breast it was 31.8%; with SF-268 CNS, 72.2%; in the assay on SF-295 CNS, -69% (active); in the assay with SF-539 CNS, 83.8%; in the assay with UACC-257 melanoma it was 77.8%. Moreover, in the assay with M14 melanoma, the growth was 107%.
